Assay outcomes (PubChem BioAssay)
Casp6 inh: human caspase-6 inhibitors, primary screen, biochemical, VEID-R110 fluorescence, single point, set 2; inhibition, % at 12.5 µM; P55212; actives 0.53% (n = 350,000); purified caspase-6, Z-VEID-R110 cleavage fluorescence; AID 686996, 2013;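 active means mean inhibition across replicates at least about 35%, with every replicate also reaching that limit, limit read from the data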;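 further: 0% = median of neutral control wells and 100% = no fluorescence left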
Target sequence (P55212 24-179 limits assumed): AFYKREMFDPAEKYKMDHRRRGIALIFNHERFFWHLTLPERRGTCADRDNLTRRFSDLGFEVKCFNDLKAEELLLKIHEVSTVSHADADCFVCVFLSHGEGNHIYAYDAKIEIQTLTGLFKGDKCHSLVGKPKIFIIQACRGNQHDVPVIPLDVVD
Target sequence (P55212 194-293 limits assumed): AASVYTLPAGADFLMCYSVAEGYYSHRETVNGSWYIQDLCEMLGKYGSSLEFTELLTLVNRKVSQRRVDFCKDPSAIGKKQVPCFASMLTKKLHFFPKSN
NSD2 inh: NSD2 histone methyltransferase inhibitors, primary screen, biochemical, AlphaScreen, single concentration, set 2; actives 0.54% (n = 310,000); inhibition, % at 12.5 µM; AID 743445, 2014; Histone-lysine N-methyltransferase NSD2 (Homo sapiens), O96028; NSD2 peptide methylation, 120 min; in the data active means inhibition above about 50%
SIRT5 block: SIRT5 desuccinylase inhibitors, primary screen, biochemical, fluorescence imaging, single point, set 5; NAD-dependent protein deacylase sirtuin-5, mitochondrial (Homo sapiens), Q9NXA8; Purified SirT5, succinyl-peptide AMC, trypsin-coupled fluorescence; inhibition, % at 15 µM; actives 1.1% (n = 330,000); AID 652115, 2013; in the data active means inhibition above about 15%
Target sequence (Q9NXA8 whole entry, looked up): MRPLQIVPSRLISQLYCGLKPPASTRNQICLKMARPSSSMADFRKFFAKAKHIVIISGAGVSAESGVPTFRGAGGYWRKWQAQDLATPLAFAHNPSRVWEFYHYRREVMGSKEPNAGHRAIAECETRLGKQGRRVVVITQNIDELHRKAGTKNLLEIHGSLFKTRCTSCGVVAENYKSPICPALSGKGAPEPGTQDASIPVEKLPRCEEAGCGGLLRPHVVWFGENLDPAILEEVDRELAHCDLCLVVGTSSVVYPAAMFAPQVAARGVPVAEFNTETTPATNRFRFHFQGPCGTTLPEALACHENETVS
PfHsp90 set2: growth inhibition of PfHsp90-expressing yeast, primary screen, antimalarial PfHsp90 inhibitor project, S. cerevisiae, BacTiter-Glo luminescence, single point, set 2 | BacTiter-Glo ATP, 48 h; yeast lacking PDR1 and PDR3 efflux regulators | actives 0.32% (n = 310,000) | AID 504621, 2011 | inhibition, % at 9.4 µM;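 active means every replicate shows inhibition above about 80%, whatever the replicate mean, limit read from the data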;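 further: 0% = DMSO neutral controls and 100% = 20 µM radicicol positive controls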
ARNT TACC3 PPI: disruptors of ARNT/TACC3 protein interaction, primary screen, biochemical, AlphaScreen, single concentration; Transforming acidic coiled-coil-containing protein 3 (Homo sapiens), Q9Y6A5; AlphaScreen His-ARNT PAS-B/GST-TACC3 binding, luminescence; TACC3 fragment carries E629A point mutation; inhibition, % at 9.99 µM; actives 0.66% (n = 390,000);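 active means mean inhibition of replicates at least 50% and at least half of replicates each reaching 50%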;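 further: 0% = complete ARNT plus TACC3 wells and 100% = ARNT alone without TACC3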
An asterisk follows results filed as active; nt = no result shown. Most compounds without a hit are left out; they make up all but 2.1% or so of the library.

SMILES	Casp6 inh	NSD2 inh	SIRT5 block	PfHsp90 set2	ARNT TACC3 PPI
COc1ccc2c3c(n(C)c2c1)[C@@H](CO)N(C(=O)CC1CC1)CC31CCN(C(=O)CC2CC2)CC1	1.9	nt	-0.3	nt	nt
O=S(=O)(c1ccc(F)cc1)c1snnc1-c1ccccc1	43.1*	3.6	0.0	19.8	-8.0
CN(C)c1ccc(C=c2c3ccccc3n3c2cc(-c2ccc(Cl)cc2)[n+]3C)cc1	-2.8	nt	-1.0	-9.6	0.7
COc1ccc(CN(C)C[C@@H]2Oc3ccc(NC(=O)NC(C)C)cc3CC(=O)N([C@@H](C)CO)C[C@H]2C)cc1	-1.9	nt	6.2	nt	-3.8
O=C(CSc1ccc2nnc(-c3ccccn3)n2n1)NCc1ccco1	-0.4	nt	-1.6	-9.8	61.3*
C[C@@H]1CN([C@@H](C)CO)C(=O)c2cc(C3=CCCC3)cnc2O[C@H]1CN(C)S(=O)(=O)c1cn(C)cn1	1.6	nt	-4.6	nt	-1.0
O=C(Nc1ccc(F)cc1)c1nc[nH]c1C(=O)O	-1.2	-4.1	-6.1	9.1	54.5*
O=C(Nc1cc(F)ccc1F)N1CC(=O)N2[C@@H](CO)[C@@H](c3ccc(C#CC4CCCCC4)cc3)[C@@H]2C1	1.6	nt	21.0*	nt	nt
C[C@H]1CN([C@@H](C)CO)C(=O)c2cc(C#Cc3ccccc3F)cnc2O[C@H]1CN(C)C(=O)Cc1ccccc1	1.3	nt	-2.2	nt	3.0
CO[C@@H]1CN(C)C(=O)c2ccc(NC(=O)C3CC3)cc2OC[C@H](C)N(CCc2ccccc2)C[C@@H]1C	-1.6	nt	3.4	nt	-9.8
CCn1c(SCC(=O)Nc2ccc(C(C)=O)cc2)nnc1C1CC1	5.0	-4.8	16.3*	-6.6	-3.8
C[C@@H]1CN([C@H](C)CO)C(=O)c2c(c3ccccc3n2C)-c2ccccc2CO[C@@H]1CN(C)Cc1ccc2c(c1)OCCN2C	0.1	nt	15.9*	nt	nt
Cc1ccc(C(c2cc(Cl)c3cccnc3c2O)N2CCN(C)CC2)cc1 (stereo unspecified)	nt	nt	nt	106.6*	nt
COc1ccccc1NC(=O)COC(=O)c1cc2c(s1)CCC2	63.9*	-3.6	-0.9	3.3	-6.0
C[C@@H]1CCCCO[C@@H](CN(C)C(=O)Nc2cccc3ccccc23)[C@H](C)CN([C@@H](C)CO)C(=O)c2cc(NS(C)(=O)=O)ccc2O1	6.8	nt	3.3	nt	26.7
Cc1ccc(S(=O)(=O)NC(=O)Nc2ccc(Cl)cn2)cc1	-5.4	-5.5	-1.3	12.5	-0.3
Cc1ccc(C(=O)NCCC(=O)N2CCC3(CC2)NCCc2[nH]cnc23)cc1C	0.4	10.7	27.8*	13.9	-11.0
CS(=O)(=O)N1[C@@H]2Cn3c(ccc(C4=CCCC4)c3=O)[C@H]1[C@@H](C(=O)N1CCCCC1)[C@@H]2CO	-2.2	nt	-22.5	nt	-13.9
Cc1nn(-c2nc3ccccc3[nH]2)c(=O)c2ccccc12	nt	-4.5	-3.4	90.3*	10.7
O=C(NN=Cc1cc(Cl)ccc1[N+](=O)[O-])c1cccc2ccccc12	-1.9	-0.7	-2.5	-8.4	-2.5
COc1ccc(S(=O)(=O)N(C)C[C@@H]2OCCCC[C@H](C)Oc3ccc(NS(=O)(=O)c4cn(C)cn4)cc3C(=O)N([C@@H](C)CO)C[C@H]2C)cc1	3.4	nt	3.0	nt	-0.3
Cc1c(NC(=S)NC(=O)c2sc3ccccc3c2Cl)cccc1C(=O)O	1.9	-0.4	36.3*	-7.3	0.4
O=C(NC(=S)N1CCCc2ccccc21)c1ccco1	-0.8	-1.8	21.7*	-9.1	nt
O=C(O)/C(=C\c1ccco1)NC(=O)c1cccc2ccccc12	41.4*	-4.0	4.7	-23.9	nt
COc1cc(CCc2ccccc2)c(C(=O)O)c(O)c1C/C=C(/C)CCC=C(C)C	3.5	nt	31.9*	-8.4	-2.9
SMILES	Casp6 inh	NSD2 inh	SIRT5 block	PfHsp90 set2	ARNT TACC3 PPI
C[C@@H](O)C#Cc1ccc2c(c1)O[C@@H](CN(C)Cc1ccc(-c3ccccc3)cc1)[C@@H](C)CN([C@@H](C)CO)S2(=O)=O	2.3	nt	-1.3	nt	-2.7
COc1cccc(S(=O)(=O)N(C)C[C@@H]2Oc3cc(C#CCC(C)C)ccc3S(=O)(=O)N([C@H](C)CO)C[C@H]2C)c1	-1.4	nt	8.9	nt	3.7
COc1ccccc1N(CC(=O)NCCSCc1ccccc1Cl)S(C)(=O)=O	38.8*	2.0	-6.0	15.8	-2.9
C/C(Cc1ccccc1)=N\NC(=O)c1ccc(F)cc1	3.4	-2.6	0.2	3.1	2.7
COc1ccccc1CNC(=O)C[C@@H]1C[C@@H]2c3cc(NS(C)(=O)=O)ccc3O[C@@H]2[C@H](CO)O1	2.7	nt	-6.0	nt	8.7
Fc1cccc(/C=N/Nc2ncnc3nc[nH]c23)c1	-2.6	nt	5.6	21.9	47.1*
CS(=O)(=O)Nc1ccc2c(c1)[C@@H]1C[C@@H](CC(=O)NCc3ccccc3)O[C@H](CO)[C@@H]1O2	-1.4	nt	-0.8	nt	-8.4
CCOc1ccc(C(=O)CSCCC(=O)O)cc1	-0.7	-0.1	112.3*	-14.9	nt
CO[C@@H]1CN(C)C(=O)c2cc(NS(C)(=O)=O)ccc2OC[C@H](C)N(C)C[C@@H]1C	0.5	nt	-2.7	nt	10.4
O=C(Nc1nnc(-c2ccco2)o1)c1cccc(Cl)c1	2.6	-1.9	-3.5	-2.9	11.0
C[C@@H]1CN([C@H](C)CO)S(=O)(=O)c2ccc(/C=C/c3ccccc3)cc2O[C@H]1CN(C)C(=O)NC1CCCC1	-1.4	nt	15.2*	nt	10.8
O=C(O)c1ccc2[nH]c3c(c2c1)CCCC3	29.0	1.4	-5.9	-3.1	-2.0
C[C@@H]1CN([C@H](C)CO)S(=O)(=O)c2ccc(/C=C/c3ccccc3)cc2O[C@H]1CN(C)C(=O)NC1CCCCC1	-0.9	nt	24.6*	nt	16.0
C[C@H](CO)N1C[C@H](C)[C@@H](CN(C)S(=O)(=O)c2cn(C)cn2)Oc2cc(C#Cc3ccccc3)ccc2S1(=O)=O	-0.2	nt	-2.6	nt	-11.0
C[C@H](CO)N1C[C@H](C)[C@@H](CN(C)Cc2ccc3c(c2)OCO3)OCCCC[C@H](C)Oc2ccc(NS(=O)(=O)c3ccc(Cl)cc3)cc2C1=O	2.1	nt	8.9	nt	9.3
Cc1cc(C)cc(NC(=O)CSc2ccc(-c3cccs3)nn2)c1	-3.4	-5.6	22.2*	14.2	3.5
CCOc1cc(/C=C/c2cccc[n+]2C)ccc1OCC(=O)Nc1ccc(C)cc1	nt	12.1	2.5	-13.5	7.6
CCOC(=O)c1c(C)c(C(=O)NCc2ccccn2)c(C)n1CC	-0.5	-0.9	-1.7	-13.5	47.7*
CC(C)C(C(=O)Nc1ncn[nH]1)N1C(=O)c2ccccc2C1=O (stereo unspecified)	nt	0.7	nt	-6.1	35.5*
O=C(CCS(=O)(=O)c1ccccc1)N1CCCc2ccccc21	-0.4	21.9	17.2*	-16.4	0.2
O=C1/C(=C/c2ccco2)SC(=S)N1C1CCS(=O)(=O)C1 (stereo unspecified)	22.1	23.1	5.1	24.2	4.6
